# Compounds without any hit were thinned out: in the full panel of roughly 79,000, 15% have a hit. A number with no mark means an inactive call. Activity calls are given as the source filed them. Cut-off read from the data, not from the text of the source: active = growth inhibition above about 70%; inactive = the rest. Where a SMILES comes first, the peptide text is derived from it. [ ]: non-standard residue; d: D form. The star is where a group is joined. ξ: configuration not given here. Cbz = O=C(OCc1ccccc1)*; ξM = CSCCC(N)C(=O)O
# How the values were obtained:
# [1] = NCI Yeast Anticancer Drug Screen. Data for the rad50 strain (AID 155);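 note: 0% = growth of vehicle-only cultures of the same strain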; settings: S. cerevisiae rad50 strain growth inhibition; at 50.0 µM; active compounds read high
# Summary of the method: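 DNA repair mutant yeast, compound exposure, growth read-out; inhibition is taken relative to vehicle.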
# [2] = NCI Yeast Anticancer Drug Screen. Data for the mec2-1 strain (AID 157); settings: S. cerevisiae mec2-1 strain, at 50.0 µM, active compounds read high
# Summary of the method: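 Test agents were screened against the mec2-1 yeast strain, with defined DNA repair or cell cycle alteration. Growth was scored as inhibition against vehicle-only controls.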
# [3] = NCI Yeast Anticancer Drug Screen. Data for the sgs1 mgt1 strain (AID 161);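 note: 0% = growth of cultures given vehicle only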; settings: S. cerevisiae sgs1 mgt1 strain, at 50.0 µM, active compounds read high
# Summary of the method: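 Test agents were incubated with a DNA-repair-mutant yeast strain. Growth was then read and compared against vehicle-treated controls.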
# [4] = NCI Yeast Anticancer Drug Screen. Data for the cln2 rad14 strain (AID 165);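 note: 0% = growth equal to vehicle treated cultures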; settings: S. cerevisiae cln2 rad14 strain, at 50.0 µM, active compounds read high
# Summary of the method: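 Growth of compound-exposed yeast (cln2 rad14 genotype) measured and expressed as inhibition relative to vehicle.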
# [5] = NCI Yeast Anticancer Drug Screen. Data for the bub3 strain (AID 167); settings: S. cerevisiae bub3 mutant strain, at 50.0 µM, active compounds read high
# Summary of the method: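 In this screen, a yeast mutant lacking normal mitotic checkpoint function is challenged with compound. Relative growth versus vehicle gives the inhibition value.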
# [6] = NCI Yeast Anticancer Drug Screen. Data for the mlh1 rad18 strain (AID 175); settings: S. cerevisiae mlh1 rad18 strain growth inhibition; at 50.0 µM; active compounds read high
# Summary of the method: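 In this whole-cell yeast screen, a strain with altered DNA damage repair is challenged with compound, and its growth is measured against matched vehicle-treated controls.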
Structure (SMILES),growth inhibition [1],growth inhibition [2],growth inhibition [3],growth inhibition [4],growth inhibition [5],growth inhibition [6]
CC(=O)OCCOCN1C(=O)CC(=O)NC1=O,-10.2%,-10.6%,-4.5%,-5.45%,-22.3%,-30.2%
N/C(=N\C(=O)OCCOC(=O)/N=C(/N)c1ccccc1)c1ccccc1,-3.5%,-8.5%,-6.05%,-20.5%,-3.1%,-27.1%
CS(=O)(=O)OC[C@@H](O)[C@@H](O)COS(C)(=O)=O,-2.15%,7.4%,-1.85%,-57.1%,3.55%,-6.85%
CC(=O)NC1C(O)C(O)C(CO)OC1n1nc(SCc2ccccc2)c(=O)[nH]c1=O (stereo unspecified),3.9%,11.9%,-12.9%,-5.65%,-24.4%,-36.5%
O=C1OCC=C1COC1OC(CO)C(O)C(O)C1O (stereo unspecified),-6.35%,3.55%,-12.8%,5.05%,-11.9%,-41.7%
COc1ccc2cc(C(=O)c3ccccc3)c(=O)oc2c1,-0.1%,-20.9%,18.8%,11.1%,12.2%,-13.6%
COc1ccc(C[C@H](N)C(=O)NC2C(CO)OC(n3cnc4c(N(C)C)ncnc43)C2O)cc1 (stereo partly specified),-1.7%,-35.1%,-18.4%,-0.8%,-26.9%,-17.3%
CC(C)(C)CC(C)(C)NC(=O)CCl,-6.05%,2.15%,2.6%,-4.85%,10.3%,-5.45%
N#CCc1nn(-c2ccccc2)c2ncn(N)c(=N)c12,-8.45%,-14.8%,-9.6%,-22.2%,6.2%,-12.2%
CCOC(=O)C1=C(C)N(NC(=O)OC)C2(N)N(NC(=O)OC)C(C)=C(C(=O)OCC)C12C#N (stereo unspecified),-13.3%,-3.2%,-7.45%,-5.7%,2.5%,-18.4%
CCc1cccc(CC)c1N1C(=O)C(=O)C(C(C)=O)C1=O (stereo unspecified),-4.05%,-4.45%,7.6%,-24.5%,-1.25%,8.45%
CNC(=O)C1NCCc2cc(OC)c(OC)cc21 (stereo unspecified),21.9%,-22%,20.7%,13.2%,10.4%,20.6%
C1=CC(c2ccccc2)=C(c2ccccc2)C(c2ccccc2)C(c2ccccc2)=C1 (stereo unspecified),18.2%,1.95%,13.2%,26.9%,-1.05%,11.8%
CCOC(=O)NN(C(=O)OCC)c1c(NC)n(C)c(=O)n(C)c1=O,-23.4%,7.1%,-7.7%,-23.8%,11.1%,13.3%
Nc1nnc(-c2ccccc2)s1,-11.8%,5.95%,2.2%,13.8%,5.85%,5.05%
COc1ccc2c(c1)c1c3c(ccc4ncn2c43)N(CCO)CCN=1,-19.6%,-52%,-25.9%,-23.5%,-12%,1.6%
CC1=CC(=O)/C(=C/n2c(=S)sc3ccccc32)C(=O)O1,-27.4%,7.1%,27.9%,23%,-29.9%,14.6%
O=S(=O)(c1ccccc1)N1CCC1c1ccccc1 (stereo unspecified),-11.3%,-3.9%,-8.8%,21.9%,9.3%,0.8%
CSc1nnc(CCC(=O)Nc2ccc(Cl)cc2Cl)o1,0.75%,12.5%,10.9%,10.3%,14.4%,-10.2%
CC(=O)C(CCCCCCCCCCC(C(C)=O)C(C)=O)C(C)=O,-9.3%,-2.75%,-5.05%,-38.6%,-6%,-10.2%
C=Cc1cccc([N+](=O)[O-])c1,15.8%,-0.15%,6.6%,16.5%,19.6%,-3.7%

Structure (SMILES),growth inhibition [1],growth inhibition [2],growth inhibition [3],growth inhibition [4],growth inhibition [5],growth inhibition [6]
NC(=S)NNC(N)=S,2.2%,-12.9%,-7.3%,17.4%,-3.2%,24.5%
O=C(Nc1ccc(F)c([N+](=O)[O-])c1)N(Cc1ccccc1)c1ccccc1,8.05%,1.05%,1.55%,5.95%,26.9%,16.9%
CSCCC(NC(=O)CNC(=O)CNC(=O)OCc1ccccc1)C(=O)O (stereo not drawn) (Cbz-Gly-Gly-[ξM]-OH),96.5% (active),98.7% (active),92.5% (active),98.4% (active),99% (active),96.7% (active)
O=C(Nc1ccccc1[N+](=O)[O-])Oc1ccc(-c2ccccc2)cc1,9.05%,5.75%,9.05%,-7.65%,46.4%,-28.9%
CC(=O)c1c(Cl)cc(Cl)c(Cl)c1Cc1c(Cl)c(Cl)cc(Cl)c1C(C)=O,9.5%,9.8%,7%,18.2%,5.95%,9.55%
CC1(C)OC2CC(=O)OCC23C1CC(=O)C1(C)C3CCC2(C)C(c3ccoc3)OC(=O)C3OC321 (stereo unspecified),-7.65%,1.4%,-0.55%,10.1%,8.7%,18.5%
CC1CC2=Cc3c(O)c(O)cc(O)c3C(=O)C2=CO1 (stereo unspecified),-5.5%,-31.7%,-19.7%,-11.6%,-5.7%,-19.1%
CCCCCCCNc1ccc(C(=O)OCC)cc1,-1.5%,5.35%,-1.95%,8.15%,7.3%,-7.55%
C[C@@H](C1CCC2C3C(=CC(=O)[C@@]21C)[C@H](C)[C@]1(CCC(=O)O1)C1OC31)[C@H]1C[C@]2(C)O[C@@](C)(O1)OC2(C)C (stereo partly specified),-11.2%,-0.9%,-25.9%,-4.85%,-14.2%,9.15%
[Mn+2].[Mn+2].c1ccc2c(c1)-c1nc-2nc2[n-]c(nc3nc(nc4[n-]c(n1)c1ccccc41)-c1ccccc1-3)c1cc3c4nc5nc(nc6[n-]c(nc7nc(nc([n-]4)c3cc21)-c1ccccc1-7)c1ccccc61)-c1ccccc1-5,15.4%,-0.9%,-8.75%,-21.2%,0.4%,21.8%
CCOC(=O)C(C)(C)Oc1ccc(N=[N+]=[N-])cc1,13.1%,9.15%,41.5%,4.35%,5.8%,19.6%
CNC(CCc1ccccc1)C(=O)O (stereo unspecified),1.9%,-1.25%,8.4%,-7.3%,4.4%,2.7%
COCCOCOC(C)(C)[C@H](CCO)O[Si](c1ccccc1)(c1ccccc1)C(C)(C)C,91.9% (active),96.5% (active),37.6%,91.6% (active),91.4% (active),95.8% (active)
C=C(C)/C=N/NS(=O)(=O)c1ccc(C)cc1,-14.6%,9.65%,6.7%,-26.1%,-18.1%,4.9%
CCCCCCc1c(C)nc(N)[nH]c1=O,7.55%,-3.85%,-13.4%,-67.7%,10%,-1.05%
CC(=O)C1OC1c1ccccn1 (stereo unspecified),-5.15%,3.7%,-9.5%,55.8%,3.4%,3.35%
COC(=O)c1ccccc1NC(=NC1CCCCCC1)NS(=O)(=O)c1ccc(C)cc1,30.4%,11.2%,-13.8%,-8.15%,0.3%,-31.3%
Cc1ccc(OC(=O)c2ccc([N+](=O)[O-])cc2)cc1C(C)C,-15.6%,-9.25%,-11.7%,-6.45%,-10.1%,-22%
C=CC[N+](CC)(CC)CC,12.3%,-0.45%,2.35%,12.3%,19.4%,13.3%
Cc1nc(N)[nH]c(=O)c1CCCNc1ccc(CCCCCCC2(CCl)OCCO2)cc1,12.4%,-0.15%,1.45%,2.9%,17.4%,-9.4%

# From PubChem BioAssay (NCI)
